# Measured values from PubChem BioAssay (NCI).
# “And” between values parts separate entries of the source, which are not always exact repeats. Equal values may be shown once. About 83,000 compounds went through this panel and 20% of them were active in at least one assay; those are over-represented in the sample as a whole.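 Each cell line was grown in a 96-well plate and treated with one concentration of compound for 48 hours. Values below 10 were considered active.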 Values without a mark were called inactive. The source made the active and inactive calls.
# System: CCRF-CEM leukemia
# Experiment: NCI-60 one-dose screen, 48 h (100 = growth as untreated, 0 = no growth, -100 = all killed)
# Details: 10 µM unless noted
row,Compound,growth
1,O=C1c2cccnc2-c2nccc3c2c1nc1cc(Br)ccc13,-26.3% (active) and -4.46% (active)
2,NC(=S)N/N=C\c1nccc2c(C(F)(F)C(F)(F)C(F)(F)F)cccc12,-8.14% (active)
3,O=C1c2ccccc2C(=O)c2sc(Nc3ccc(Cl)cc3)nc21,13.1%
4,CCCCCC(CCCCC)C(=O)O,83.8%
5,CC1OC(OC2C(OC3CCC4(C)C(CCC5(C)C4CC=C4C6CC(C)(C)CCC6(CO)C(O)CC45C)C3(C)C)OC(C(=O)O)C(OC3OC(COC4OC(CO)C(O)C(O)C4O)C(O)C(O)C3O)C2O)C(O)C(O)C1O (stereo not given),-26.3% (active)
6,O=Nc1ccccc1N=O,97.5%
7,CN(Cc1cnc2nc(N)nc(N)c2n1)c1ccc(C(=O)NC(CCC(=O)O)C(=O)O)cc1 (stereo not given),28.8%
8,CCCCCCCCCCCCCCNCc1ccccc1,60.5%
9,O=C(Nc1cccc(Br)c1)Oc1ccc(Cl)c2cccnc12,10.7% [100 µM]
10,Cc1ccc2c(ccc3c[n+]4c5ccccc5ccc4n32)c1,19.2%
11,CCC(c1cccc(O)c1)C(CC)c1cccc(O)c1 (stereo not given),49.8%
12,CN(C)c1ccc(N=Nc2cccc3ccccc23)cc1,81.6%
13,CCOC(=O)/C=C/c1ccc([N+](=O)[O-])o1,7.26% (active)
14,Cc1cc2nc(CS)[nH]c2cc1C,55%
15,NC(=S)N/N=C/c1ccc(Cl)s1,94.6%
16,CCOc1ccc(-c2nc3ccc(-c4nc5ccc(N6CCN(C)CC6)cc5[nH]4)cc3[nH]2)cc1,4.03% (active)
17,O[C@H]1[C@H]2c3cc4c(cc3CN3CCC(=C[C@@H]1O)[C@H]23)OCO4,23.6%
18,O=C1C=CC(=O)N1C1c2ccccc2-c2ccccc21,30.4%
19,COc1ccc(N=N/N=c2\sc3cc(OC)ccc3n2C)cc1,93.5%
20,C1=C(c2ccccc2)C(c2ccc(OCCN3CCCCC3)cc2)Oc2ccccc21 (stereo not given),37.5%
21,CC1SC(=S)N(c2ccc(Cl)cc2)C1=O (stereo not given),113% and 94.8%
22,Oc1ccc(/C=N/NC(=S)Nc2ccccc2)nc1,6.28% (active)

# System: MOLT-4 leukemia
# Experiment: as above
# Details: 10 µM unless noted
row,Compound,growth
1,Cc1cc(C(C)(CC(C)C)c2ccc(O)c(C)c2)ccc1O,80.8%
2,O=C1c2cccnc2-c2nccc3c2c1nc1cc(Br)ccc13,-39.5% (active) and -31% (active)
3,NC(=S)N/N=C\c1nccc2c(C(F)(F)C(F)(F)C(F)(F)F)cccc12,-30.9% (active)
4,N#CSCc1ccc(Cl)c(CSC#N)c1,17.5%
5,CC(=O)Nc1cccc2cc(O)ccc12,111% and 108% and 98.5%
6,O=C1c2ccccc2C(=O)c2sc(Nc3ccc(Cl)cc3)nc21,6.68% (active)
7,CCCCCC(CCCCC)C(=O)O,96.1%
8,CN(C)c1ccc(C(=C2C=CC(=[N+](C)C)C=C2)c2ccc(N(C)C)cc2)cc1 (tested in a mixture with another compound),-23.7% (active)
9,Nc1ncnc2c1ncn2C1OC(CO)C(O)C1O (stereo not given),102% and 111% and 109%
10,Oc1c(Br)cc(Cl)cc1C(c1cc(Cl)cc(Br)c1O)C(Cl)(Cl)Cl,14.6%
11,CC1OC(OC2C(OC3CCC4(C)C(CCC5(C)C4CC=C4C6CC(C)(C)CCC6(CO)C(O)CC45C)C3(C)C)OC(C(=O)O)C(OC3OC(COC4OC(CO)C(O)C(O)C4O)C(O)C(O)C3O)C2O)C(O)C(O)C1O (stereo not given),-67% (active)
12,O=Nc1ccccc1N=O,99.9%
13,CN(Cc1cnc2nc(N)nc(N)c2n1)c1ccc(C(=O)NC(CCC(=O)O)C(=O)O)cc1 (stereo not given),24.4%
14,CCCCCCCCCCCCCCNCc1ccccc1,56.4%
15,O=C(Nc1cccc(Br)c1)Oc1ccc(Cl)c2cccnc12,2% [100 µM] (active)
16,Cc1ccc2c(ccc3c[n+]4c5ccccc5ccc4n32)c1,8.93% (active)
17,CCC(c1cccc(O)c1)C(CC)c1cccc(O)c1 (stereo not given),33.7%

row,Compound,growth
1,CN(C)c1ccc(N=Nc2cccc3ccccc23)cc1,84.3%
2,CCOC(=O)/C=C/c1ccc([N+](=O)[O-])o1,-3.02% (active)
3,Cc1cc2nc(CS)[nH]c2cc1C,-39.5% (active)
4,CCCCCCC(C)c1ccccc1O (stereo not given) (tested in a mixture with another compound),102%
5,Oc1c(Br)c(Br)c(O)c(Br)c1Br,42.6%
6,COC(=O)[C@@]12OC[C@]34[C@H]([C@@H](O)[C@@H]1O)[C@@]1(C)[C@H](O)C(=O)C=C(C)[C@@H]1C[C@H]3OC(=O)C(OC(C)=O)[C@@H]24 (stereo not given in full),-41.6% (active)
7,NC(=S)N/N=C/c1ccc(Cl)s1,99.2%
8,CCC(CC)COC(=O)c1ccc(O)c(O)c1,30.3%
9,CCOc1ccc(-c2nc3ccc(-c4nc5ccc(N6CCN(C)CC6)cc5[nH]4)cc3[nH]2)cc1,-60.5% (active)
10,Nc1nc(N)c2c(ccc3c2ccn3Cc2cccc([N+](=O)[O-])c2)n1,46.2%
11,O[C@H]1[C@H]2c3cc4c(cc3CN3CCC(=C[C@@H]1O)[C@H]23)OCO4,8% (active)
12,O=C1C=CC(=O)N1C1c2ccccc2-c2ccccc21,33.8%
13,COc1ccc(N=N/N=c2\sc3cc(OC)ccc3n2C)cc1,92.1%
14,C1=C(c2ccccc2)C(c2ccc(OCCN3CCCCC3)cc2)Oc2ccccc21 (stereo not given),47.1%
15,CC1SC(=S)N(c2ccc(Cl)cc2)C1=O (stereo not given),83.6% and 86.9%
16,Oc1ccc(/C=N/NC(=S)Nc2ccccc2)nc1,-35.2% (active)
